This is part of a sample that, as a whole, favours compounds with a hit. Of some 83,000 tested, about 20% had one in any assay.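 Values shown are percent growth following 48 h exposure of cells in 96-well plates to a single concentration of compound; below 10 was considered active.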 Active and inactive are the calls of the source.

For the assay, the system named is OVCAR-8 ovarian. As to the kind of experiment: NCI-60 one-dose screen, 48 h (100 = growth as untreated, 0 = no growth, -100 = all killed). The conditions noted are these: 10 µM unless noted.
Regarding `Nc1cc(C(=O)N/N=C\c2ccc(OC(F)F)c(OC3CCCC3)c2)nn1CC(O)c1ccccc1` (stereo not drawn), the growth was 96.9% (inactive).

For `Clc1ccc2[nH]cc(-c3nn4cc(-c5ccncc5)nc4s3)c2c1`, the growth is 10.6% (inactive).

Regarding `CN1CC[C@@H]2[C@@]3(C)CC[C@H](O)C(C)(C)[C@@H]3CC[C@@]2(C)[C@]2(C)CC[C@@]3(CO)CCC(C)(C)C[C@@H]3C12` (stereo partly drawn), the growth is 97.2% (inactive).

With `Brc1cc(-c2cc(-c3ccc4c(c3)OCCO4)[nH]n2)cs1`, the growth was 51.8% (inactive).

Take `NS(=O)(=O)c1ccc(Nc2nc(Nc3ccccc3)nc(N3N=C(c4ccc(Cl)cc4)CC3c3ccc(Cl)cc3)n2)cc1` (stereo not drawn): the growth was 68.4% (inactive).

`O=C(N/N=C\c1ccc([N+](=O)[O-])cc1)c1ccc2nc(-c3ccc(Br)cc3)[nH]c2c1`: the growth was 13.5% (inactive).

Consider `O=C(/C=C/c1cccc(C(F)(F)F)c1)Nc1cccc(C(F)(F)F)c1`, for which the growth is 33% (inactive).

With `Brc1cccc(-c2cc(-c3ccc4c(c3)OC=CO4)[nH]n2)c1`, the growth was 42.3% (inactive).

Take `CCc1cc2c(cc1Cl)nc1c(=O)[nH]c(=O)nc-1n2CCOCC(C)C`: the growth is 59.2% (inactive).

`CCCCSC1=C(Cl)CN(c2ccccc2)C1=O`: the growth was 102% (inactive).

Regarding `Brc1ccc(-c2cc(-c3ccc4c(c3)OC=CO4)n[nH]2)s1`, the growth is 96.4% (inactive).

As to `O=c1c2cc(-c3ccc(F)cc3F)ccc2n(Nc2ccccc2)c(=O)n1-c1cccc(C(F)(F)F)c1`, the growth was 13.3% (inactive).

Regarding `CN1CCN(CCCCCC(=O)Nc2nc(-c3cccc(NS(=O)(=O)c4cccc5c(N(C)C)cccc45)c3)cs2)CC1`, the growth was 87.8% (inactive).

(Values after PubChem BioAssay (NCI).)
